Data reported in PubChem BioAssay AID1259421 (Broad Institute, 2018).
Values joined by “and” are separate entries in the source; they are usually repeats but may differ in a detail not shown here. Equal entries are not always repeated. In all, about 6,400 compounds went through this assay and about 610 (9.5%) were called active. Cut-off read from the data, not from the text of the source: active = activity change below about -70%; inconclusive = no clear call, values can overlap the other calls; inactive = above that. The list comes from a sample in which actives are over-represented; it also holds similar structures and randomly drawn compounds. The source holds several records for some structures; these can differ, active in one and inactive in another.

assay: T. gondii ME49Luc in HeLa cells, luciferase assay, 72 h, no IFN-y (AID 1259421); details: stronger effect = lower value, concentration not given here

| SMILES | activity change, negative = inhibition |
| --- | --- |
| C=CC[C@@]1(O)CC[C@H]2[C@@H]3CCC4=CC(=O)CCC4=C3C=C[C@@]21C | 9.86% (inactive) |
| C[C@]12CCC3[C@@H](CC[C@@]45O[C@@H]4C(=O)C(C#N)C[C@]35C)C1CC[C@@H]2O (some centres undefined) | -74.3% (active) |
| N#CC(O[C@@H]1O[C@H](CO[C@@H]2O[C@H](CO)[C@@H](O)[C@H](O)[C@H]2O)[C@@H](O)[C@H](O)[C@H]1O)c1ccccc1 (some centres undefined) | 19% (inactive) |
| C[N+]1(C)CCc2cc3c(cc2C1[C@@H]1OC(=O)c2c1ccc1c2OCO1)OCO3 (some centres undefined) | -1.51% (inactive) and 8.52% (inactive) |
| C=C1CCC2(O)C3Cc4ccc(O)c5c4C2(CCN3CC2CC2)C1O5 (centres undefined) | 12.3% (inactive) |
| CC1(C)C(=O)C=C[C@@]2(C)C1C(=O)C(=O)[C@]1(C)C2CC[C@@]2(C)[C@H](c3ccoc3)C[C@H]3O[C@]321 (some centres undefined) | -86.1% (active) |
| C[C@@H]1CN(Cc2ccc(F)cc2)CCN1C(=O)COc1ccc(Cl)cc1NC(N)=O | -3.05% (inactive) |
| CC(C)(C)c1o[nH]c(=O)c1CC(N)C(=O)O (centres undefined) | -79.9% (active) and 9.91% (inactive) |
| CCOC(=O)c1ncc2[nH]c3ccc(OCc4ccccc4)cc3c2c1COC | -0.724% (inactive) and 16.8% (inactive) |
| CN=C(NS(=O)(=O)c1ccc(Cl)cc1)N1C[C@H](c2ccccc2)C(c2ccc(Cl)cc2)=N1 | 38.2% (inactive) |
| COc1cccc2c1C(=O)c1c(O)c3c(c(O)c1C2=O)C[C@@](O)(C(=O)CO)C[C@@H]3O[C@H]1C[C@H](N2CCO[C@H](OC)C2)[C@H](O)[C@H](C)O1 | -77.1% (active) |
| Oc1ccc2c3c1OC1c4c(c5ccccc5n4Cc4ccccc4)CC4(O)C(C2)N(CC2CC2)CCC314 (centres undefined) | -1.02% (inactive) |
| COC1=CC(=O)OC(/C=C/c2ccccc2)C1 (centres undefined) | 9.89% (inactive) |
| Oc1ccc2c3c1O[C@H]1c4[nH]c5ccccc5c4C[C@@]4(O)C(C2)N(CC2CC2)CC[C@]314 | 10.7% (inactive) |
| O=C1Nc2ccc(Cl)cc2C(c2ccccc2)=NC1O (centres undefined) | 20.6% (inactive) |
| CN(C)[C@@H]1C(=O)C(C(N)=O)C(=O)[C@@]2(O)C(=O)C3C(=O)c4c(O)cccc4[C@](C)(O)[C@H]3C[C@@H]12 (some centres undefined) | 4.49% (inactive) |
| CCC1/C=C/C=C/C[C@H](C)[C@@H](O)[C@](C)(O)C(=O)[C@@H](C)[C@H](O)[C@@H](C)C(=O)[C@H](C)[C@@H](O)[C@H](C)/C=C/C(=O)OC2[C@@H](C)C(CC1)OC1(CC[C@@H](C)C(C[C@H](C)O)O1)[C@@H]2C (some centres undefined) | -89.1% (active) |
| COC[C@H]1OC(=O)c2coc3c2[C@@]1(C)C1=C(C3=O)C2CCC(=O)[C@@]2(C)C[C@H]1OC(C)=O (some centres undefined) | -5.28% (inactive) |
| CN1C2CCC1CC(OC(c1ccccc1)c1ccccc1N)C2 (centres undefined) | 16.3% (inactive) |
| CN1C2C[C@H](OC(=O)[C@H](CO)c3ccccc3)C[C@@H]1[C@@H](O)C2 | 6.31% (inactive) |
| CCCCC/C=C\C/C=C\C/C=C\C/C=C\CCCC(=O)NCc1ccc(O)c(OC)c1 | 8.17% (inactive) |
| OC12C3C4CC5C6C4C1C6C(C53)N2CCc1cccc(F)c1 (centres undefined) | 18.7% (inactive) and 6.8% (inactive) |

| SMILES | activity change, negative = inhibition |
| --- | --- |
| CN(C)c1ccc(/C=C2\CCCN=C2c2cccnc2)cc1 | -1.7% (inactive) and -12.2% (inactive) |
| CO[C@@H]1C(O)[C@H](O[C@H]2CC[C@@]3(C=O)[C@H](CC[C@@H]4[C@@H]3CC[C@]3(C)[C@@H](C5=CC(=O)OC5)CC[C@]43O)C2)OC(C)[C@@H]1O (some centres undefined) | -73.9% (active) |
| CC(=O)N(C)c1cccc(-c2ccnc3c(C(=O)c4cccs4)cnn23)c1 | 42.5% (inactive) |
| CCCCCCN1CCN(c2cccc(Cl)c2)CC1 | 9.58% (inactive) |
| CC1(C)C2CC(=O)[C@]3(C)C(CC[C@@]4(C)[C@H](c5ccoc5)OC(=O)[C@H]5O[C@]543)[C@@]2(C)C(=O)C[C@H]1O (some centres undefined) | -1.25% (inactive) |
| CC(=O)[O][Hg][c]1ccccc1 | -50.7% (inactive) |
| CC(C)(C)[C@]1(O)C[C@@H]2OC(=O)C[C@@]23C(=O)O[C@@H]2OC(=O)[C@H](O)C213 (some centres undefined) | 7.37% (inactive) |
| O=c1ccc2cc(O[C@@H]3O[C@H](CO)[C@@H](O)[C@H](O)[C@@H]3O)c(O)cc2o1 | -0.686% (inactive) |
| CCC[C@@H]1CC2=CC(=O)CC[C@]2(C)[C@H]2CC[C@@]3(C)[C@@H](CC[C@@]3(O)CCC(=O)O)[C@H]12 | 17.5% (inactive) |
| CC[C@H]1CN2CCC1C[C@@H]2[C@@H](O)c1ccnc2ccc(OC)cc12 (some centres undefined) | 14.8% (inactive) and 8.86% (inactive) |
| CC1(C)C(=O)C=C[C@@]2(C)C1C[C@@H](O)[C@]1(C)C2CC[C@@]2(C)[C@H](c3ccoc3)OC(=O)[C@H]3O[C@]321 (some centres undefined) | 13.2% (inactive) |
| NC(=O)c1cn(C2OC(CO)[C@H](O)[C@@H]2O)c2ncnc(N)c12 (some centres undefined) | -91.9% (active) |
| CCC(Oc1ccc(Cl)cc1)C(=O)OC1CC2CCC(C1)N2C (centres undefined) | -2.85% (inactive) and -12.4% (inactive) |
| C[C@]12C=CC(=O)C=C1CCC1C2CC[C@]2(C)C(=O)CCC12 (some centres undefined) | 3.57% (inactive) |
| C/C1=C/C[C@@H](/C(C)=C/c2csc(C)n2)OC(=O)C[C@H](O)C(C)(C)C(=O)[C@H](C)[C@@H](O)[C@@H](C)CCC1 | -85.9% (active) |
| COC(=O)[C@@H]1C[C@H](OC(C)=O)C(=O)[C@H]2[C@@]1(C)CC[C@H]1C(=O)O[C@H](c3ccoc3)C[C@]21C | 11.7% (inactive) and 9.72% (inactive) |
| CN1CCC2=C(C1)c1ccccc1Cc1ccccc12 | 3.96% (inactive) |
| COc1ccc2c(c1OC)CN1CCc3cc4c(cc3C1C2)OCO4 (centres undefined) | 15.2% (inactive) |
| CCC(=O)O[C@H]1CCC2C3CCC4=CC(=O)CC[C@]4(C)C3CC[C@@]21C (some centres undefined) | -76.8% (active) and -88.9% (active) |
| CC(N)Cc1c[nH]c2ccc(OCc3cccs3)cc12 (centres undefined) | 1.64% (inactive) and -1.85% (inactive) |
| C[C@]12CC[C@H](O)C[C@H]1CC[C@@H]1[C@@H]2CC[C@]2(C)[C@@H](C3=CC(=O)OC3)CC[C@]12O | -86.6% (active) |
| CN1C(=O)[C@@H](NC(=O)c2cc3ccccc3[nH]2)N=C(c2ccccc2)c2ccccc21 | -59.5% (inactive) |
